Results published in ChEMBL document CHEMBL1157539, “Thousands of chemical starting points for antimalarial lead identification” (Nature, 2010).

Columns and labels:
Format in all cases: functional
Plasmodium falciparum [1] = assay: GSK_TCMDC: Inhibition of Plasmodium falciparum 3D7 in whole red blood cells, using parasite LDH activity as an index of growth. Test compounds present at 2uM
Plasmodium falciparum [2] = assay: GSK_TCMDC: Inhibition of Plasmodium falciparum Dd2 in whole red blood cells, using parasite LDH activity as an index of growth. Test compounds present at 2uM
HepG2 = assay: GSK_TCMDC: Percent inhibition of human HepG2 cell line. Test compounds present at 10uM.

SMILES	Inhibition (Plasmodium falciparum [1]) [%]	Inhibition (Plasmodium falciparum [2]) [%]	Inhibition (HepG2) [%]
CCCCOc1ccc(/C=C/c2ccc(-c3c(C)[nH]c(C)c(Cl)c3=O)s2)cc1	97	96	0
COc1ccc(N2C(N)=NC(N)=NC2(C)C)cc1.Cl	94	29	0
COc1ccc(-c2cccc(NC(=O)c3cccc(Cl)c3)c2)cc1CN1CCCC1.O=C(O)C(F)(F)F	99	66	45
O=C(NC1CCN(Cc2ccccc2)CC1)c1cc(C(=O)NC2CCN(Cc3ccccc3)CC2)cc(C(=O)NC2CCN(Cc3ccccc3)CC2)c1	100	100	13
CCNc1cc(C)nc(Nc2ccc(NC(=O)Cc3ccc(OC)cc3)cc2)n1	100	47	30
O=C(O)C(F)(F)F.O=S(=O)(NC1CCN(c2ccnc3cc(Cl)ccc23)C1)c1ccc(F)cc1 (configuration not stated)	98	88	3
COc1cccc(NC(=O)CSc2nc(-c3ccccc3Cl)ns2)c1	99	100	7
O=C(/C=C/c1ccc(Cl)c(Cl)c1)NC1CCC(CN2CCC(c3nc4ccccc4s3)CC2)CC1 (configuration not stated)	87	32	50
COc1cc(Cc2cnc(N)nc2N)cc(OCCCCCC(N)=O)c1OC	90	0	0
COc1cccc2c(NCc3ccccc3)nc(NCCCN3CCCCC3C)nc12 (configuration not stated)	90	2	20
COc1cc(Cc2cnc(N)nc2N)cc(OCCCCC2SC(=O)NC2=O)c1OC (configuration not stated)	94	0	0
CCSc1ccccc1COc1c(C)nc(N)nc1N.Cl	93	4	54
COc1cc(F)c2nccc([C@@H](O)CN3CCC(NCc4nc5cccc(F)c5[nH]4)CC3)c2c1.O=C(O)C(=O)O	99	5	11
Cc1cc(N[C@@H](CC(C)C)C(=O)NCCOc2ccccc2)nc(NCC2CCCCC2)n1.O=C(O)C(F)(F)F	97	53	24
O=C(O)C(F)(F)F.O=C1CCCN1CCCNCc1ccc(-c2ccc(-c3nc4cc(F)ccc4[nH]3)s2)cc1	100	91	19
Cc1cccc2nc(-c3cccc(-c4ccc(C(=O)NCc5ccccc5S(C)(=O)=O)cc4)c3)[nH]c12	100	27	17
COc1cc(C)nc2ccc(NC(=O)c3cc([N+](=O)[O-])cc([N+](=O)[O-])c3)cc12.Cl	100	94	0
Cc1cccc(-c2nc3cc(NC(=O)c4ccc([N+](=O)[O-])o4)ccc3o2)c1	94	73	8
O=C(/C=C/c1ccc(C(F)(F)F)cc1)N1CCc2cc3nccc(N4CCN5CCC[C@H]5C4)c3cc21	86	21	0
O=C(O)C(F)(F)F.O=S(=O)(NCCN1CCCC1)c1ccc(-c2cccc(CNCc3ccc(F)cc3)c2)s1	99	50	48
C[C@@H](C(=O)N1CCOCC1)N1CC[C@H](NS(=O)(=O)c2ccc3ccnc(N)c3c2)C1=O.O=CO	84	61	0
Fc1ccc2c(NN=Cc3ccc(Cl)cc3)ccnc2c1	100	99	7
Nc1nc(N)c2c(ccn2Cc2cc3c(cc2Cl)OCO3)n1	98	11	67
OC(CNc1ccnc(Nc2cccc(Cl)c2)n1)c1ccc(C(F)(F)F)cc1 (configuration not stated)	100	61	13
O=C(OCc1ccccn1)c1nc2ccccc2[nH]1	92	97	63
CCOc1c(CNCCCNc2cc(=O)c3ccccc3[nH]2)cc(I)cc1C(C)(C)C.Cl	100	89	17
CCOC(=O)c1ccc(NC(=O)Nc2ccc(-c3cccc(-c4nc5ccccc5[nH]4)c3)cc2)cc1	100	99	94
CCCCN(CCCC)/C(=N/C(=N)Nc1ccc(Cl)cc1)NCCCCCCN/C(=N\C(=N)Nc1ccc(Cl)cc1)N(CCCC)CCCC	81	72	0
Cc1cccc2nc(-c3ccc(-c4ccc(NC(=O)Nc5ccc(Cl)cc5)cc4)s3)[nH]c12	100	100	78
